A selection: hits, their analogues and other compounds. The true share with any hit is near 6.1%.
D1 ag = Allosteric Agonists of the Human D1 Dopamine Receptor: qHTS; AID 504660, 2011; HEK293 T-REx D1 cells, calcium flux, agonist mode; activation, % at 2 µM; D(1A) dopamine receptor (Homo sapiens), P21728; 1% of 360,000 active; in the data active means activation above about 30%; further: 0% is about no effect
Target sequence (P21728 whole entry, looked up): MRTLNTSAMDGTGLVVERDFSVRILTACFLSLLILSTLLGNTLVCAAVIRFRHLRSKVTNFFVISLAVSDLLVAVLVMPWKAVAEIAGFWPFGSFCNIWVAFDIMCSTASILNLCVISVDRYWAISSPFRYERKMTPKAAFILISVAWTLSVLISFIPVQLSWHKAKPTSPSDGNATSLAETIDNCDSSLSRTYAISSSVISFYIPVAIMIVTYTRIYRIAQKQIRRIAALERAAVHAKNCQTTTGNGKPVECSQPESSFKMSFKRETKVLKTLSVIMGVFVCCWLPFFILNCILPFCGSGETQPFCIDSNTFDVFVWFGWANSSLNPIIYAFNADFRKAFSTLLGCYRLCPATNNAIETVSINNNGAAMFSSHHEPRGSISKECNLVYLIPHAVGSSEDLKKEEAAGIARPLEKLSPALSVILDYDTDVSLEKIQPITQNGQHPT
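Tetracycline-induced HEK293 TREx D1 cells, force-coupled to calcium signalling, were dye-loaded with a no-wash calcium kit. Compound was pin-added after a 10 s baseline. Fluorescence was read kinetically at 1 cycle/s for 180 s, with calcium rises flagged as agonism.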
D1 PAM = Potentiators of Human D1 Dopamine Receptor: qHTS | AID 504651, 2011 | D(1A) dopamine receptor (Homo sapiens), P21728 | potentiation, % at 10 µM | 0.036% of 360,000 active | HEK293 TREx D1 cells, calcium flux, dopamine EC20 potentiation; in the data active means potentiation above about 30%; further: 0% is about no effect
DRD3 agonist = qHTS of D3 Dopamine Receptor Agonist: qHTS | max activation, % | 0.58% of 410,000 active | D(3) dopamine receptor (Homo sapiens), P35462 | AID 652048, 2013 | D3R DiscoveRx beta-arrestin cells, luminescence, 90 min; in the data active means max activation above about 30%; further: 0% is about no effect
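Agonist mode: compounds and dopamine controls were applied to plated cells for 90 min at 37 degrees C after an overnight attachment at 1500 cells/well. Luminescent read-out followed 30 - 60 minutes at room temperature with DiscoveRx detection reagent.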
D1 antag = Antagonist of Human D 1 Dopamine Receptor: qHTS; HEK293 TREx D1 cells, calcium flux, dopamine EC80; stronger effect = lower value; activity change, negative = inhibition, % at 10 µM; 3.2% of 360,000 active; AID 504652, 2011; in the data active means activity change below about -30%; further: on the % scale 0 is the no-effect control and ±100 the full control effect
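Tetracycline-induced HEK293 T-REx cells with force-coupled D1 receptor were loaded with a no-wash calcium dye. Compound was added after a 10 s baseline and read kinetically for 180 s; EC80 dopamine was then added and calcium flux followed another 180 s.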
DRD3 antagonist = qHTS of D3 Dopamine Receptor Antagonist: qHTS | 2.5% of 360,000 active | D3R cells, DiscoveRx beta-arrestin luminescence, antagonist mode; stronger effect = lower value | D(3) dopamine receptor (Homo sapiens), P35462 | AID 652054, 2013 | max response, negative = inhibition, %; in the data active means max response below about -50%; further: on the % scale 0 is the no-effect control and ±100 the full control effect
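Cells plated overnight at 1500 cells/well, then exposed to library compounds with dopamine controls for 90 minutes at 37 degrees C. DiscoveRx reagent added for 30–60 minutes at room temperature; luminescence read, quantitative HTS format.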
* hit, by the source's call; ? = inconclusive; . = no result given.

SMILES	D1 ag	D1 PAM	DRD3 agonist	D1 antag	DRD3 antagonist
O=C(NCCCn1ccnc1)c1cccc(S(=O)(=O)Nc2ccc(F)cc2)c1	3.4	1.8	-4.9	5.2	23.5
CCCCN1CCNC[C@H]1Cc1ccc(O)cc1	1.2	8.6	-9.8	12.1	-92.1*
Cc1noc2ncnc(NCCc3ccccc3)c12	23.0	-2.0	10.6	-22.5	.
COc1ccc(-c2noc(CN(C(=O)COc3cc(C)c(Br)c(C)c3)C(C)C)n2)cc1	18.9	0.8	-2.5	-10.7	.
CC(C)C[C@@H](CN)NC(=O)c1nc[nH]c1C(=O)N[C@@H](C)C(=O)CNC[C@H](CC(C)C)NC(=O)c1nc[nH]c1C(=O)N[C@@H](CC(=O)O)C(=O)O	.	.	0.0	.	-24.2
CN1CCN(C(=O)c2cc(Cl)ccc2NC(=O)c2ccc(Cl)cc2Cl)CC1	-0.5	-6.2	2.0	-30.5*	3.6
C=CCN1C(=O)c2cccc3c(N4CCCCC4)ccc(c23)C1=O	88.6*	-5.5	8.3	-12.0	3.3
O=c1[nH]c(C2CCCN(S(=O)(=O)c3ccccc3)C2)nc2c1nnn2Cc1ccc(OC(F)(F)F)cc1 (stereo unspecified)	0.9	9.6	-2.7	2.6	14.6
O=[N+]([O-])c1ccc(N/N=C2\CC3CC=CC23)cc1 (stereo unspecified)	14.0	-0.7	-2.9	-31.2*	-2.7
O=[N+]([O-])c1c(Nc2cccc(O)c2)cc(Cl)c2nonc12	2.6	-8.7	-29.3	-24.2	-131.2*
Cc1sc(NC(=O)c2ccccc2)c(C(c2ccccn2)N2CCN(CCO)CC2)c1C (stereo unspecified)	108.2*	-2.0	-2.2	-5.4	2.6
CC1CCN(c2ncnc3ccccc23)CC1	21.6	-4.7	1.7	-34.4*	14.3
COc1ccc(N2C(=O)NC(NS(=O)(=O)c3ccccc3)(C(F)(F)F)C2=O)cc1 (stereo unspecified)	2.8	-1.4	-1.0	21.1	-0.9
O=C(CSc1nnc(CNc2ccccc2)o1)N1CCN(C(=O)c2ccco2)CC1	0.2	-4.5	-2.5	-38.2*	5.5
Cc1ccccc1N/C(SCc1ccc(Cl)cc1)=C(/C#N)C(=O)NCc1ccco1	13.4	-8.5	-17.9	-17.1	-17.3
CCCNC(=O)c1ccc2c(=O)c(O)c(-c3ccc(OC)cc3)[nH]c2c1	0.9	-7.8	8.5	-35.2*	8.4
CCCc1cc(=O)oc2cc(OC(C)C(=O)NCC3CCC(C(=O)O)CC3)c(Cl)cc12 (stereo unspecified)	3.2	-0.7	-12.6	6.6	-21.7
Cc1cccc(C)c1N/C=C/c1onc(C)c1[N+](=O)[O-]	-0.9	-5.5	-5.5	-7.1	-28.6
COc1cc2c(cc1OC)[C@@H](c1ccccc1)CN(C)CC2	.	.	-11.8	.	.
C#CCOCCOCCOCCNc1nc(N2CCN(C(=O)Cn3cc(CCCCN)nn3)CC2)nc(N2CCN(C(=O)Cn3cc(CC(C)O)nn3)CC2)n1 (stereo unspecified)	-1.9	-9.7	-4.0	-31.7*	0.6
Cc1nn2cnc3sc4c(c3c2nc1=O)CCCC4	-0.6	-7.2	4.5	-85.9*	5.2
O=C(Nc1ccccc1C(=O)NCCN1CCOCC1)c1ccc(Cl)cc1Cl	0.5	-6.7	-1.7	-30.8*	5.7
Oc1ccccc1OCc1nc2ccccc2s1	-0.7	-6.0	-1.5	-31.1*	6.0
COc1ccccc1C1CCN(c2ccc(CO)cc2[N+](=O)[O-])CC1	5.3	-3.4	-9.1	-17.2	?
COc1ccc(S(=O)(=O)NCC(c2ccco2)S(=O)(=O)c2cccs2)cc1F (stereo unspecified)	4.5	-2.1	0.9	.	.
SMILES	D1 ag	D1 PAM	DRD3 agonist	D1 antag	DRD3 antagonist
COC(=O)C1=C[C@@H](C(=O)OC)C2C3=C(C(=O)C24CCCCC4)[C@H](C)n2c(=O)n(-c4ccccc4)c(=O)n2[C@@H]3C1 (stereo partly specified)	.	.	35.3*	.	27.6
COc1ccccc1C(=O)C1CCCN(Cc2ccc3c(c2)OCCO3)C1 (stereo unspecified)	2.5	-1.2	-38.3	-11.5	-50.2*
CC(C)c1cnc2c(c1SCC(=O)c1ccccc1)c(=O)n(C)c(=O)n2C	3.4	0.1	4.5	-10.0	.
COc1ccc(C2N(c3ccc(Cl)cc3)C(=O)C3CCCN32)cc1 (stereo unspecified)	3.0	-0.2	5.8	-38.2*	10.1
O=C(Cc1ccc(Cl)cc1)NC(=S)Nc1ccccc1N1CCOCC1	34.1*	11.5	-2.5	-33.8*	0.0
CN(C)CCCNC(=O)/C(=N\O)c1ccccc1	5.0	-7.2	1.0	19.9	-13.6
COc1cc(C(=O)OCCCc2cc3ccccc3c(=O)o2)cc(OC)c1OC	-3.6	-0.9	17.7	.	3.7
CCCc1nc2c3ccccc3ccn2c1Cc1cccc(F)c1	.	.	-5.0	.	-89.8*
CCOC(=O)N1CCC(Nc2c(N3CCN(c4cc(Cl)ccc4C)CC3)c(=O)c2=O)CC1	2.0	.	4.1	-30.4*	-20.6
O=C1CC(c2ccccc2)C(C(=O)Nc2ccccc2F)N1 (stereo unspecified)	-3.7	-1.4	0.6	-32.2*	-9.4
NCCNC(=O)c1ncsc1-c1cccc(F)c1	.	.	-33.1	.	-52.4*
CCOC(=O)c1c(C)n(-c2ccc(OC)cc2)c2ccc(O)c(CN(C)C)c12	13.7	-0.4	0.6	4.8	-1.4
CC(C)(C)n1nnnc1C(c1ccccc1OC(F)(F)F)N1CCN(C/C=C/c2ccccc2)CC1 (stereo unspecified)	.	.	-17.5	.	-24.3
Nc1nn(-c2ccccc2)nc1C(=O)OCc1ccccc1	2.1	1.2	-13.7	-10.0	-64.6*
Cc1noc(/C=C/c2ccc(-c3ccccc3Cl)o2)c1[N+](=O)[O-]	133.5*	1.6	5.4	-3.6	0.7
COc1ccc(N(C)S(=O)(=O)c2cccc(C(=O)NCc3ccc(C)cc3)c2)cc1	4.1	-5.3	3.8	-31.8*	2.6
Cc1ccc(N2CCN(S(=O)(=O)c3ccc4oc(=O)c5ncn(C)c5c4c3)CC2)c(C)c1	0.2	-1.6	5.7	-9.2	.
C=CCN(Cc1nc(-c2ccc(OC)cc2)no1)C(=O)c1ccc2c(c1)OCO2	17.2	-10.1	-6.3	-0.5	-6.7
Cc1cccn2c(Nc3ccc4c(c3)OCCO4)c(-c3ccc(Br)o3)nc12	8.5	-2.6	44.2*	-14.8	.
Cc1ccc(S(=O)(=O)N(CC(=O)N2CCc3ccccc3C2)c2ccc(C)c(C)c2)cc1	0.6	-0.7	-17.5	0.2	.
O=[N+]([O-])c1ccc(Oc2ccc(S(=O)(=O)N3CCOCC3)cc2)cc1	17.1	.	0.0	-41.6*	-14.2
